ChEMBL document CHEMBL1961873, “Compounds: GSK PKIS; Assays: Nanosyn kinase panel” (2012)
Several values for one entry are separate records, joined by “and”; a condition that tells them apart may be missing. Equal values may be shown once.

Assays:
[1] = target: T1, Serine/threonine-protein kinase Nek9 (Homo sapiens) (UniProt Q8TD19); details: at 1 µM;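 also: each value is a mean percent inhibition of NEK9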
T1 sequence (whole entry): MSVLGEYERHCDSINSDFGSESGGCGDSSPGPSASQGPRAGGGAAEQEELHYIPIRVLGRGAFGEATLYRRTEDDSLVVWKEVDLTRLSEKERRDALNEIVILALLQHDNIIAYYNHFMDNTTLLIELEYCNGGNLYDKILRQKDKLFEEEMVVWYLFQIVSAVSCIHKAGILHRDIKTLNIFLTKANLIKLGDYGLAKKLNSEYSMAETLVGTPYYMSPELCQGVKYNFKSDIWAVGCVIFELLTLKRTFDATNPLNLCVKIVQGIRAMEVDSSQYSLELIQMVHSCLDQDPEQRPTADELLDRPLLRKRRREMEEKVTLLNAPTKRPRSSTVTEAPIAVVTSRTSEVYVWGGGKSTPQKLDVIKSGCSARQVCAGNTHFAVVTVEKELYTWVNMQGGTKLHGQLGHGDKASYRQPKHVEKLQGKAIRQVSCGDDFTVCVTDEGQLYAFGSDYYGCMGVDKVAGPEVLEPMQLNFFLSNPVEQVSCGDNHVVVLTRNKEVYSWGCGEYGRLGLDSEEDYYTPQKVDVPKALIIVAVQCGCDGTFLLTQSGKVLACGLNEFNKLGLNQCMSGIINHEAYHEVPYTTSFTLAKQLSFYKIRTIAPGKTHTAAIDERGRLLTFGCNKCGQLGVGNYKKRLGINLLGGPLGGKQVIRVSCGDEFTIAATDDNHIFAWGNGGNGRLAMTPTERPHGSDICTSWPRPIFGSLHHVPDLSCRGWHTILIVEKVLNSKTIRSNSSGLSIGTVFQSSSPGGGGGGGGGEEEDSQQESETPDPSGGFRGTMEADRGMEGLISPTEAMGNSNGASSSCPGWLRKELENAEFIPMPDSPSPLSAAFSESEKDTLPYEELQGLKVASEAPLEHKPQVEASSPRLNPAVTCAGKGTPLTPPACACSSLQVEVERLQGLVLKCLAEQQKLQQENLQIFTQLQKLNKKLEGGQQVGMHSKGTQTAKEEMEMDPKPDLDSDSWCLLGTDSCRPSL

[2] = target: Serine/threonine-protein kinase PLK1 (Homo sapiens) (UniProt P53350); details: at 0.1 µM
[3] = target: Serine/threonine-protein kinase PLK1 (Homo sapiens) (UniProt P53350); details: at 1 µM
[4] = target: T2, Dual specificity protein kinase TTK (Homo sapiens) (UniProt P33981); details: at 0.1 µM
T2 sequence (whole entry): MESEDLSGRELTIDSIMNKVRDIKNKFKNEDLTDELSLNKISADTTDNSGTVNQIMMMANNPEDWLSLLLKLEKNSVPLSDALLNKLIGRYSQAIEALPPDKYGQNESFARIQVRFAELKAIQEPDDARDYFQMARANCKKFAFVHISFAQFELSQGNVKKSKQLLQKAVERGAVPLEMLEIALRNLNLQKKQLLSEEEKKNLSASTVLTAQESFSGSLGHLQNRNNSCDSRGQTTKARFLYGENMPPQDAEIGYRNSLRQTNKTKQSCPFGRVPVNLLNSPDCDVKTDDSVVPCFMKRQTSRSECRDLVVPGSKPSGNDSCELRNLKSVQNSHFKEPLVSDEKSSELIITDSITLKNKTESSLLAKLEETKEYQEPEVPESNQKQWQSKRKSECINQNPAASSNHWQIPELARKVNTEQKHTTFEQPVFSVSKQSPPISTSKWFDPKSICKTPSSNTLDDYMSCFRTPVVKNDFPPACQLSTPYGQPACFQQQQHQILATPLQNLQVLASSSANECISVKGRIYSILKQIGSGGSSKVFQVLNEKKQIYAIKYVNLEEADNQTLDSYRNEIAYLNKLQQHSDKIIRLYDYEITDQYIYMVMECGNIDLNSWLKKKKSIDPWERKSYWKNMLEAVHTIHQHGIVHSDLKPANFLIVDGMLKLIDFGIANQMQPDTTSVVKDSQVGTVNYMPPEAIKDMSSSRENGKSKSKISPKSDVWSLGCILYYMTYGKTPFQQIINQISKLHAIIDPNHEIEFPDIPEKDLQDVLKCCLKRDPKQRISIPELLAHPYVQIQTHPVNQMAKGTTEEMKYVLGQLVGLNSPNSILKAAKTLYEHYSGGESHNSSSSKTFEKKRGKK

[5] = test system: T3, Receptor-type tyrosine-protein kinase FLT3 (Homo sapiens), P36888 [D835Y]; details: at 1 µM
T3 sequence (whole entry): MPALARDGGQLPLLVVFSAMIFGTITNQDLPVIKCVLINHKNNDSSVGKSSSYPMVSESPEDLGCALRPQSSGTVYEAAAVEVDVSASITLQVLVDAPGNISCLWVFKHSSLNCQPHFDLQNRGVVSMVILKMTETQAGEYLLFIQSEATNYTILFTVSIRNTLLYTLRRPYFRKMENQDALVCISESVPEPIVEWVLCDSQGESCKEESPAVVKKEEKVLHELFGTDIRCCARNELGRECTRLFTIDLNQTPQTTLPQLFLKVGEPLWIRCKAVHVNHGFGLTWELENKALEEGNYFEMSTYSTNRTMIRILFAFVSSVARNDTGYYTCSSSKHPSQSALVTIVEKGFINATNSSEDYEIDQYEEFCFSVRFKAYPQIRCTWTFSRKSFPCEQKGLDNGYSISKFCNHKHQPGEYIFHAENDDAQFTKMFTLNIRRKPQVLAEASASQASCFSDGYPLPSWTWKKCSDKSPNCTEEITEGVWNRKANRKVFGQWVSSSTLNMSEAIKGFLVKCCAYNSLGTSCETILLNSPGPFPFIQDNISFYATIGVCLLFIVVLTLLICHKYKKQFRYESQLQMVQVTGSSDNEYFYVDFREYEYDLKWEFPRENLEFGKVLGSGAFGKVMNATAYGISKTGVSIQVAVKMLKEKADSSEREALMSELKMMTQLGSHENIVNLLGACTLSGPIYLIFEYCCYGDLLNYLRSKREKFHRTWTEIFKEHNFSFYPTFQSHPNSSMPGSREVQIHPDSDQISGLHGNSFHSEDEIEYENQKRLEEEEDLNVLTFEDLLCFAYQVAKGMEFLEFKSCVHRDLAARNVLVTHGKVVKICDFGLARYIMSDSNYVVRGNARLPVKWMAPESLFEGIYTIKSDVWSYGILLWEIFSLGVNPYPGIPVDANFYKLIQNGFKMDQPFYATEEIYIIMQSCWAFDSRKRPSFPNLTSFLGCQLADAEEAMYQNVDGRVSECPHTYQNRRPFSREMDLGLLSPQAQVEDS

[6] = target: Vascular endothelial growth factor receptor 3 (Homo sapiens) (UniProt P35916); details: at 0.1 µM
[7] = target: Vascular endothelial growth factor receptor 3 (Homo sapiens) (UniProt P35916); details: at 1 µM
[8] = target: Macrophage colony-stimulating factor 1 receptor (Homo sapiens) (UniProt P07333); details: at 0.1 µM
[9] = target: Macrophage colony-stimulating factor 1 receptor (Homo sapiens) (UniProt P07333); details: at 1 µM
[10] = target: Tyrosine-protein kinase Fyn (Homo sapiens) (UniProt P06241); details: at 0.1 µM
[11] = target: Tyrosine-protein kinase Fyn (Homo sapiens) (UniProt P06241); details: at 1 µM
[12] = target: Tyrosine-protein kinase HCK (Homo sapiens) (UniProt P08631); details: at 0.1 µM
[13] = target: Tyrosine-protein kinase HCK (Homo sapiens) (UniProt P08631); details: at 1 µM
[14] = target: Insulin-like growth factor 1 receptor (Homo sapiens) (UniProt P08069); details: at 0.1 µM
[15] = target: Insulin-like growth factor 1 receptor (Homo sapiens) (UniProt P08069); details: at 1 µM
[16] = target: Insulin receptor (Homo sapiens) (UniProt P06213); details: at 0.1 µM
[17] = target: Insulin receptor (Homo sapiens) (UniProt P06213); details: at 1 µM
[18] = target: Insulin receptor-related protein (Homo sapiens) (UniProt P14616); details: at 0.1 µM
[19] = target: Insulin receptor-related protein (Homo sapiens) (UniProt P14616); details: at 1 µM
[20] = target: T4, Tyrosine-protein kinase ITK/TSK (Homo sapiens) (UniProt Q08881); details: at 0.1 µM;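 also: mean percent inhibition of ITK from the GSK PKIS screen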
T4 sequence (whole entry): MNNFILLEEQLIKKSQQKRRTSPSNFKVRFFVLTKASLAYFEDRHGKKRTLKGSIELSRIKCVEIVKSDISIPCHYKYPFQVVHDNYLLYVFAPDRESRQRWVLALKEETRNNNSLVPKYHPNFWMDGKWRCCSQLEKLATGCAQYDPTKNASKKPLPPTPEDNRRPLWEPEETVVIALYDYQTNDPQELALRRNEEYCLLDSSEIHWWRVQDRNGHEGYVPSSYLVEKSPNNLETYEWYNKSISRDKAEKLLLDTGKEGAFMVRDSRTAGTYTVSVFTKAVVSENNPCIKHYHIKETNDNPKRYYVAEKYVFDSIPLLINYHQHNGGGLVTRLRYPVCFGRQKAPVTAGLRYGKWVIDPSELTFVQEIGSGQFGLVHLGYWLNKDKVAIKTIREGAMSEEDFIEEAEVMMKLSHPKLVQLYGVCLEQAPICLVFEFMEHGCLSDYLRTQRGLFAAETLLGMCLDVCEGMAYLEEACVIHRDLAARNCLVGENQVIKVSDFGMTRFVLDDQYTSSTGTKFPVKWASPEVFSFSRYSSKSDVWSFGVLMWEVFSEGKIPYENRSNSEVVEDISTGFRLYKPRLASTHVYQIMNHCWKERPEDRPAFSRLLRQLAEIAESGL

Tyrosine-protein kinase Fyn (Homo sapiens), sequence (P06241 2-537 limits assumed): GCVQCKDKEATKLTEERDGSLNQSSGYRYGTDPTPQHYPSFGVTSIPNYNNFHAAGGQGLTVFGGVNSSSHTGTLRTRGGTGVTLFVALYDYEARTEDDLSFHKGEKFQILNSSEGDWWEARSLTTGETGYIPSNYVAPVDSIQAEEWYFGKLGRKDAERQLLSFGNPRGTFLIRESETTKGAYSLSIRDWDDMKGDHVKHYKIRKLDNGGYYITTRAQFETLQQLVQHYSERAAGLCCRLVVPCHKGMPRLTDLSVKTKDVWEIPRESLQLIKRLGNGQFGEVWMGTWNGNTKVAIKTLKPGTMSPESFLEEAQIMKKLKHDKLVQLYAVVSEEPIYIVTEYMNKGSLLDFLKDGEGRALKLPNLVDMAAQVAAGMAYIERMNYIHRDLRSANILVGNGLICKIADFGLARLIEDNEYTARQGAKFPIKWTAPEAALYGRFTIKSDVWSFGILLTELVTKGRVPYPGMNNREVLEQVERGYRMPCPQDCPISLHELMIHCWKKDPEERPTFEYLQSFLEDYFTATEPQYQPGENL
Vascular endothelial growth factor receptor 3 (Homo sapiens), sequence (P35916 whole entry): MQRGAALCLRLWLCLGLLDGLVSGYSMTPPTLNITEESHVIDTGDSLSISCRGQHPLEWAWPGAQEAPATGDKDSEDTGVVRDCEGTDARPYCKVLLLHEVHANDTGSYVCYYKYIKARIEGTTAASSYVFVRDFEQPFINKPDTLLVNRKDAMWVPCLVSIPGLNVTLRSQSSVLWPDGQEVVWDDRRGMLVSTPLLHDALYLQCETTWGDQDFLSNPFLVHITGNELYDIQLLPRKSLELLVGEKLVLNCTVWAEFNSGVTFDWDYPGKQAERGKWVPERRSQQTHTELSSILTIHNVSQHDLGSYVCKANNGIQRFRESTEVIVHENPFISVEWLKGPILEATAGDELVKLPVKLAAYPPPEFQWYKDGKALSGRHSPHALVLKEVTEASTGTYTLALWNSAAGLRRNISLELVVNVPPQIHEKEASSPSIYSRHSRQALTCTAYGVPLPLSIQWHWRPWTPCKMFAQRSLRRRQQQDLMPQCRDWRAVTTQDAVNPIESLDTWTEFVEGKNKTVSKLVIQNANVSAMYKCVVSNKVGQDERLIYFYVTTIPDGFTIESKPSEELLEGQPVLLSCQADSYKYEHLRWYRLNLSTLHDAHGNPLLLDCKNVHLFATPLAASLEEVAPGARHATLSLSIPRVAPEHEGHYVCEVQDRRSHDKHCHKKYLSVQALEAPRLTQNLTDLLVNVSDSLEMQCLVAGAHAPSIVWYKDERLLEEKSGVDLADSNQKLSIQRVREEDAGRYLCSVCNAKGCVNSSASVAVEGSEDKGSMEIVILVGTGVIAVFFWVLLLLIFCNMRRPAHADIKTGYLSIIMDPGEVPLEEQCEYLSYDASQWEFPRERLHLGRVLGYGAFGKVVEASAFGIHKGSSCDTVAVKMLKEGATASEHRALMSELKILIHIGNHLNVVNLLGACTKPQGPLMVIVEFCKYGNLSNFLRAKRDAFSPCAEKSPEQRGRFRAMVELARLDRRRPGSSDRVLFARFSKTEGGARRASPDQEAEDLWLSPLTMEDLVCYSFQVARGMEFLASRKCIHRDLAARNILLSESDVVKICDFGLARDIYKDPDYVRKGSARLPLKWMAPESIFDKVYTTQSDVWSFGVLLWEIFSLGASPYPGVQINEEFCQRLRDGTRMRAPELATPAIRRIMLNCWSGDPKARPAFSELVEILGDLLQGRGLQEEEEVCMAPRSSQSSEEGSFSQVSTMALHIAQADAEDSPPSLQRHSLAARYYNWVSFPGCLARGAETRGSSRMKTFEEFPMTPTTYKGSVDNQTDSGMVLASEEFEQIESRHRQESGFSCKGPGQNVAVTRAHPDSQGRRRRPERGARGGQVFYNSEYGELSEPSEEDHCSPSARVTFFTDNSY
Insulin receptor-related protein (Homo sapiens), sequence (P14616 27-742 limits assumed): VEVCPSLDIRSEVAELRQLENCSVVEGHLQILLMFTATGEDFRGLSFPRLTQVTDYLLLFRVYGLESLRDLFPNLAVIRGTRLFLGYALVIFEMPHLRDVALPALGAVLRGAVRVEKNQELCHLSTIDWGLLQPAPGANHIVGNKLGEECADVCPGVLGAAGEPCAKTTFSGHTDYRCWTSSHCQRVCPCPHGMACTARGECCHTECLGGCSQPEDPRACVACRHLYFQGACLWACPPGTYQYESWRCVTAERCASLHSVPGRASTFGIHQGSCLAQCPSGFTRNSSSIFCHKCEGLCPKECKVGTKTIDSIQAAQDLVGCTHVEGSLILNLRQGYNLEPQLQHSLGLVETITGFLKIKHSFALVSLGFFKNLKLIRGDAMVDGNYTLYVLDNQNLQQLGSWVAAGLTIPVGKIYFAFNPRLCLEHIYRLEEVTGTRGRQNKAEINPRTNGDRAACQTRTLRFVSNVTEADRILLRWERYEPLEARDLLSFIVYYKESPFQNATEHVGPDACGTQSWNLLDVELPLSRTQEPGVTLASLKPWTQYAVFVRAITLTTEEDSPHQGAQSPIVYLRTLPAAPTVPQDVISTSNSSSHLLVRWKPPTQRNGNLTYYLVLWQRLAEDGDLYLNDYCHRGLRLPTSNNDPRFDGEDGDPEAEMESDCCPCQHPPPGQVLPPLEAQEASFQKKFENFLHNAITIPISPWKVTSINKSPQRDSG
Insulin receptor-related protein (Homo sapiens), sequence (P14616 747-1297 limits assumed): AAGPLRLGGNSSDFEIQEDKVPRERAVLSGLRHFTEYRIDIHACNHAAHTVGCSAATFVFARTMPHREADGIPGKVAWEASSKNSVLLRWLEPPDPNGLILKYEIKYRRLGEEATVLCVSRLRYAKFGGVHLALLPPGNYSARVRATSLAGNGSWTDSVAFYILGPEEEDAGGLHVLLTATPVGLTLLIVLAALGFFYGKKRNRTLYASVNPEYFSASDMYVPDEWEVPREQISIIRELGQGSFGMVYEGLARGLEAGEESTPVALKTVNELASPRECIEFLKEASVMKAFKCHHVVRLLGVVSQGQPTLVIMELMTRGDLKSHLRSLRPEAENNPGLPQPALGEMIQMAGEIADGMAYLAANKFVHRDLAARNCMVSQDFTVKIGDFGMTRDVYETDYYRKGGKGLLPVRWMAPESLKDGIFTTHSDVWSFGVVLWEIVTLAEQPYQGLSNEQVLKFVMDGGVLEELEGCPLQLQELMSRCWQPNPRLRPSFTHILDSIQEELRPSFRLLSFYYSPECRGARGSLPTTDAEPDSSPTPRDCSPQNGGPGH
Insulin receptor (Homo sapiens), sequence (P06213 28-758 limits assumed): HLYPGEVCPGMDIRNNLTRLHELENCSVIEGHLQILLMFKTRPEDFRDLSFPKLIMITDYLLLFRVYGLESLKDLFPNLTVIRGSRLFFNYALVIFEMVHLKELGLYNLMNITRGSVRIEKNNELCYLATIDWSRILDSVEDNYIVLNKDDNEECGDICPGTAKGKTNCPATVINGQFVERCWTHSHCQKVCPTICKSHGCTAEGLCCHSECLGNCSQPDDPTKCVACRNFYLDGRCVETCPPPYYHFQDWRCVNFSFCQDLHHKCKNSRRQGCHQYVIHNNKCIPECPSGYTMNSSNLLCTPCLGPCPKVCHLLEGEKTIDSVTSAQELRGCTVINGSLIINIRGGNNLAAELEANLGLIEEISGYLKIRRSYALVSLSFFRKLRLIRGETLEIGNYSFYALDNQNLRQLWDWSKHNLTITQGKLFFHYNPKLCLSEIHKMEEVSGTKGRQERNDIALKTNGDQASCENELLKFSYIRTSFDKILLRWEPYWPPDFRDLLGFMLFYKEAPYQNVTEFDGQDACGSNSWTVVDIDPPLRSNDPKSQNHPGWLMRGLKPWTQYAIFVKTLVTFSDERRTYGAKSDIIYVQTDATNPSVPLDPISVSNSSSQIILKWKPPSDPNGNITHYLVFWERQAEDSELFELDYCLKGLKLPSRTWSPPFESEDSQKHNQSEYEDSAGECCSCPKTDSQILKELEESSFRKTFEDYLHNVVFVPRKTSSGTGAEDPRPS
Insulin receptor (Homo sapiens), sequence (P06213 763-1382 limits assumed): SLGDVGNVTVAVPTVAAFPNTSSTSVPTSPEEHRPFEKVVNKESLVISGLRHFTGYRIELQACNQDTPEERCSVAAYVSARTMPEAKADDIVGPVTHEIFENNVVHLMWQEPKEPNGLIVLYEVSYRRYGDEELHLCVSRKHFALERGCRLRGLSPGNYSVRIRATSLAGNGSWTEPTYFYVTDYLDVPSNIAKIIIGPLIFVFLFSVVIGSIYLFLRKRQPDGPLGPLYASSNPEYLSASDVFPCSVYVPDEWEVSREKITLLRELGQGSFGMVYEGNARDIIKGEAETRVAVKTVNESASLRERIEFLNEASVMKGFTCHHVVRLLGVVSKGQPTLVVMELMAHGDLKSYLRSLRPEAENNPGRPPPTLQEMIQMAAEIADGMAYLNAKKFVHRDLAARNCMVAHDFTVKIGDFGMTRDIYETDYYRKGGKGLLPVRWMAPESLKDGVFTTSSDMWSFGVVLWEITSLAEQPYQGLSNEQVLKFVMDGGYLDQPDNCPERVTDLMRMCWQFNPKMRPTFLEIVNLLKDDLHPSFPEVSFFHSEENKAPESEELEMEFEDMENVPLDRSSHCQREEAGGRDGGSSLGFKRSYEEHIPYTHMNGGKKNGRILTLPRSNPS
Tyrosine-protein kinase HCK (Homo sapiens), sequence (P08631 2-526 limits assumed): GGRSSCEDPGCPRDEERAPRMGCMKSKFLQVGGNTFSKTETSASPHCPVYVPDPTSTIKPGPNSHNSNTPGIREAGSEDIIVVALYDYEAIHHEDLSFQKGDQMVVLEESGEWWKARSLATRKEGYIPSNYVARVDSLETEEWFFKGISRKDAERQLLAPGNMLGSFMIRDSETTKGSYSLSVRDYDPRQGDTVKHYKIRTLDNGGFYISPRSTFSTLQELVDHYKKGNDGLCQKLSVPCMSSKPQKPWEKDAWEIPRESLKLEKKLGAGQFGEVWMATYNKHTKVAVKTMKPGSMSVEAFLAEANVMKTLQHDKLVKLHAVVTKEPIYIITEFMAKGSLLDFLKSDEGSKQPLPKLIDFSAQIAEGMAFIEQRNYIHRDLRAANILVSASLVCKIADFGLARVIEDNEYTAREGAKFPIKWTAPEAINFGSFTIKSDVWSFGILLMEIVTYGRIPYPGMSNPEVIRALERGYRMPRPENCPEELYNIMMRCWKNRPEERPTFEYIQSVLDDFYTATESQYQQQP

Structure (SMILES) | inhibition [1] | inhibition [2] | inhibition [3] | inhibition [4] | inhibition [5] | inhibition [6] | inhibition [7] | inhibition [8] | inhibition [9] | inhibition [10] | inhibition [11] | inhibition [12] | inhibition [13] | inhibition [14] | inhibition [15] | inhibition [16] | inhibition [17] | inhibition [18] | inhibition [19] | inhibition [20]
Nc1nonc1-c1nc2cnccc2n1C1CC1 | 1.51% and 3.66% | 3.84% and 2.82% | 5.97% and 4.56% | 5.61% and 5.02% | 7.78% and 5.95% | 5.27% and -4.56% | 21.9% and 17.5% | 3.87% and 1.25% | 10.1% and 8.4% | 1.35% and -1.92% | 1.39% and -1.43% | 5.06% and 2.65% | 10.4% and 4.62% | 2.14% and -5.78% | 3.37% and -3.55% | -0.15% and 4.69% | 2.19% and 6.69% | 2.59% and 0.39% | 3.14% and 0.7% | 1.56% and -2.28%
Cn1c(-c2nonc2N)nc2cnccc21 | 10.4% | 4.28% | 5.16% | 5.36% | 6.27% | 2.31% | -0.12% | -0.13% | 4.58% | 1.61% | 2.28% | 6.35% | 6.33% | 1.93% | 3.66% | 5.09% | 6.68% | 2.16% | -0.85% | 1.03%
NS(=O)(=O)c1cccc(N/C=C2\C(=O)Nc3ccccc32)c1 | 4.34% | 3.78% | 4.79% | 9.01% | 25.9% | 1.98% | 14.8% | 5.41% | 25.1% | 2.53% | 4.25% | 6.87% | 17.6% | 2.44% | 5.81% | 5.3% | 11.9% | 2.22% | 2.55% | 1.13%
Fc1cccc(COc2ccc(Nc3ncncc3C#Cc3ccccc3)cc2Cl)c1 | 8.71% | 3.37% | 3.17% | 7.47% | -0.95% | 4.04% | 0.69% | 3.32% | 4.86% | 1.15% | 2.9% | 5.09% | 7.44% | 3.73% | 3.91% | 2.77% | 4.63% | 0.84% | 3.29% | 1.58%
CCN1CCC(C(=O)Nc2n[nH]c3nnc(-c4cccc(F)c4F)cc23)CC1 | 3.91% | -0.35% | -0.89% | -0.14% | 1.33% | 1.09% | 0.68% | -1.42% | 7.94% | 1.4% | 0.66% | 0.33% | 0.65% | -0.72% | -1.06% | -0.08% | 1.38% | -1.17% | -1.67% | 0.47%
CCOc1ccc2c(-c3ccnc(Nc4cc(OC)cc(C(F)(F)F)c4)n3)cnn2n1 | 7.2% | 0.53% | 1.68% | -0.36% | 17% | 15.8% | 22.8% | 2.34% | 17.2% | 3.33% | 13.1% | 3.74% | 4.95% | 8.6% | 7.42% | -0.85% | 1.65% | -0.39% | 0.03% | 0.24%
FC(F)(F)CNc1nccc(-c2cnn3ncccc23)n1 | 0.64% | 0.06% | 0.65% | 3.92% | 6% | 2.05% | 2.12% | -4.71% | 3.68% | 0.85% | 0.37% | 2.76% | 2.72% | 1.46% | 1.63% | 0.86% | 1.21% | -0.18% | 1.1% | -0.07%
